# Inconclusive results are not listed. A number with no mark means an inactive call. The source made the active and inactive calls. Calls follow the shape of the dose curve; as a rule, active = well fitted inhibition curve with a large enough effect; inconclusive = small, poorly fitted or top-dose-only effect; inactive = flat fitted curve, though single readings scatter.
# System: CP201
# Assay: qHTS profiling for inhibitors of Plasmodium falciparum proliferation (AID 504749); also: nearly all actives have a fitted effect of over 60% in size;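 as to activity, negative = inhibition: 0% = DMSO vehicle and full inhibition = artemisinin control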
# Conditions: P. falciparum in erythrocytes, SYBR Green DNA, 72 h; series mostly up to 28.7 µM; activity, negative = inhibition: at the top concentration
# Procedure, shortened: (§1)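 SYBR Green fluorescence of parasite DNA, read after lysis and overnight dark incubation, measured growth over 72 h in erythrocyte culture at 0.3% parasitemia and 2.5% hematocrit. Data normalised to DMSO and 0.29 uM artemisinin, with plate-drift correction.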
# Potency is read from the fitted curve at half-maximal effect.
row,Structure (SMILES),"activity, negative = inhibition"
1,CCCCc1ccc(C(=O)O)nc1,4.02%
2,COC(=O)c1cncn1C(C)c1ccccc1 (centres undefined),3.09%
3,NC1=NC(=O)N2CC12 (centres undefined),-15.8%
4,Cc1ccc(Cl)c(O)c1,-2.11%
5,CC(C)NC(C)Cc1ccc(I)cc1 (centres undefined),-3.25%
6,CC(=O)OCC1=C(C(=O)O)N2C(=O)[C@@H](N)[C@@H]2SC1,2.62% [at 12.8 µM]
7,CCCN1CCC[C@H](c2cccc(O)c2)C1,-2.35%
8,CN(C)[C@@H]1C(=O)C(C(N)=O)=C(O)[C@@]2(O)C(=O)C3=C(O)c4c(O)cccc4[C@@](C)(O)[C@H]3[C@H](O)[C@@H]12,-3.51%
9,CN[C@@H]1C[C@@H](c2ccc(Cl)c(Cl)c2)c2ccccc21,-14.5%
10,COC(=O)[C@@H](N)CCCN=C(N)N[N+](=O)[O-],-1.94%
11,CC[N+]1(CCOC(=O)C(O)(c2ccccc2)c2ccccc2)CCCCC1,-6.39%
12,Cc1cc(O)ccc1Cl,-4.68%
13,CCCCCCCCCC(CC)c1ccc(S(=O)(=O)O)cc1 (centres undefined),-0.908%
14,O=C(O)COc1ccccc1,5.88%
15,c1ccc(C2(c3ccccc3)CC2C2=NCCN2)cc1 (centres undefined),-6.88%
16,O=C(O)C(Cl)Cl,5.03%
17,C#CC1(O)CCC2C3CCC4=CC(=O)CCC4(C)C3CCC21C (centres undefined),-2.93%
18,C[C@]12CCC(=O)C(O)=C1CC[C@@H]1[C@H]3CCC(=O)[C@@]3(C)CC[C@@H]12,-0.45%
19,CN1C2CCC1CC(OC(=O)c1cc(Cl)cc(Cl)c1)C2 (centres undefined),-9.77%
20,NC(=O)CN1CC(O)CC1=O (centres undefined),-1.28%
21,C=CCN1CC[C@]23CCCCC2[C@H]1Cc1ccc(O)cc13 (some centres undefined),-3.18%
22,C1CCC(NC2CCCCC2)CC1,-5.09%

# System: CP203
# Assay: as above
# Conditions: P. falciparum in erythrocytes, SYBR Green DNA, 72 h; series mostly up to 28.7 µM; activity, negative = inhibition: at the top concentration
# Procedure, shortened: as §1
Structure (SMILES),"activity, negative = inhibition",Potency
CCCCc1ccc(C(=O)O)nc1,0.177%,–
COC(=O)c1cncn1C(C)c1ccccc1 (centres undefined),-3.39%,–
O=[N+]([O-])c1ccc([As](=O)(O)O)cc1,–,9.53 µM (active)
NC1=NC(=O)N2CC12 (centres undefined),2.67%,–
Cc1ccc(Cl)c(O)c1,-2.88%,–
CC(C)NC(C)Cc1ccc(I)cc1 (centres undefined),-21.5%,–
CC(=O)OCC1=C(C(=O)O)N2C(=O)[C@@H](N)[C@@H]2SC1,-0.508% [at 12.8 µM],–
CCCN1CCC[C@H](c2cccc(O)c2)C1,-7.06%,–
COC(=O)[C@@H](N)CCCN=C(N)N[N+](=O)[O-],1.27%,–
CC[N+]1(CCOC(=O)C(O)(c2ccccc2)c2ccccc2)CCCCC1,-7.03%,–
CC(=O)[O][Hg][c]1ccccc1,–,13.5 µM (active)
Cc1cc(O)ccc1Cl,-1.07%,–
CCCCCCCCCC(CC)c1ccc(S(=O)(=O)O)cc1 (centres undefined),-2.06%,–
O=C(O)COc1ccccc1,-0.0774%,–
c1ccc(C2(c3ccccc3)CC2C2=NCCN2)cc1 (centres undefined),-7.6%,–
O=C(O)C(Cl)Cl,3.22%,–
C#CC1(O)CCC2C3CCC4=CC(=O)CCC4(C)C3CCC21C (centres undefined),3.85%,–
C[C@]12CCC(=O)C(O)=C1CC[C@@H]1[C@H]3CCC(=O)[C@@]3(C)CC[C@@H]12,7.77%,–
CN1C2CCC1CC(OC(=O)c1cc(Cl)cc(Cl)c1)C2 (centres undefined),-9.13%,–
NC(=O)CN1CC(O)CC1=O (centres undefined),1.13%,–
C=CCN1CC[C@]23CCCCC2[C@H]1Cc1ccc(O)cc13 (some centres undefined),1.02%,–
C1CCC(NC2CCCCC2)CC1,-1.06%,–
